A selection: hits, their analogues and other compounds. The true share with any hit is near 10%.
G9a block – qHTS Assay for Inhibitors of Histone Lysine Methyltransferase G9a; Histone-lysine N-methyltransferase EHMT2 (Homo sapiens), Q96KQ7; G9a H3K9 monomethylation, AlphaScreen, 2 h; Potency, µM (series often up to 102 µM), inactives show at the top dose activity, negative = inhibition, actives largely listed as inhibitors; 8.8% of 350,000 active; AID 504332, 2011; note: potency is the fitted concentration of half-maximal effect; nearly all actives have a fitted effect of over 75% in size
Target sequence (Q96KQ7 913-1193 limits assumed): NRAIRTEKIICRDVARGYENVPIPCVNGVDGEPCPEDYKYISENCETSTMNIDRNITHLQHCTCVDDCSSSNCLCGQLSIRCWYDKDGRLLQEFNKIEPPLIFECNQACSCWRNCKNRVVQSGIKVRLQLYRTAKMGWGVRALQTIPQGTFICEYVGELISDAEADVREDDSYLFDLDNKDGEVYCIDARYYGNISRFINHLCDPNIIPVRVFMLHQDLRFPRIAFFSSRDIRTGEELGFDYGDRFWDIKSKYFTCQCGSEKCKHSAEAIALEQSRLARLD
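AlphaScreen read-out: biotin-H3K9 peptide (500 nM) methylation by 20 nM enzyme with 20 uM SAM, 2 h at room temperature after 15 min compound preincubation; anti-monomethyl H3K9 antibody plus donor/acceptor beads, 10 min dark.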
PLK1 PBD inh – qHTS for Inhibitors of PLK1-PDB (polo-like kinase 1 - polo-box domain): Primary Screen; Plk1 PBD binding of FITC phosphopeptide, fluorescence polarization; 2.8% of 360,000 active; Potency, µM, for inactives: max response, negative = inhibition, hits mostly inhibitors; Serine/threonine-protein kinase PLK1 (Homo sapiens), P53350; AID 720504, 2013; note: potency is the fitted concentration of half-maximal effect; series mostly up to about 57 µM; nearly all actives have a fitted effect of over 65% in size
CCT modulator – High-Throughput Screening for Modulators of Cytosolic Chaperonin Activity; purified chaperonin ATPase assay, HTRF ADP detection, 30 min; AID 651819, 2012; activity change, % (test concentration not listed), hits read low; 0.3% of 360,000 active; in the data active = activity change below about -30%
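We incubate TRiC, 40 or 20 nM final, with library compounds at 76 uM and 10 uM ATP for 30 min at 37 °C. ADP formed is detected with Transcreener HTRF reagents after 30 min at room temperature.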
VDR inhibitor – Inhibitors of the vitamin D receptor (VDR): qHTS; Vitamin D3 receptor (Homo sapiens), P11473; VDR-SRC2-3 peptide fluorescence polarization, 2 h; Potency, µM, for the others: max response, negative = inhibition, hits mostly inhibitors; 0.93% of 400,000 active; AID 504847, 2011; note: potency is the fitted concentration of half-maximal effect
Target sequence (P11473 whole entry, looked up): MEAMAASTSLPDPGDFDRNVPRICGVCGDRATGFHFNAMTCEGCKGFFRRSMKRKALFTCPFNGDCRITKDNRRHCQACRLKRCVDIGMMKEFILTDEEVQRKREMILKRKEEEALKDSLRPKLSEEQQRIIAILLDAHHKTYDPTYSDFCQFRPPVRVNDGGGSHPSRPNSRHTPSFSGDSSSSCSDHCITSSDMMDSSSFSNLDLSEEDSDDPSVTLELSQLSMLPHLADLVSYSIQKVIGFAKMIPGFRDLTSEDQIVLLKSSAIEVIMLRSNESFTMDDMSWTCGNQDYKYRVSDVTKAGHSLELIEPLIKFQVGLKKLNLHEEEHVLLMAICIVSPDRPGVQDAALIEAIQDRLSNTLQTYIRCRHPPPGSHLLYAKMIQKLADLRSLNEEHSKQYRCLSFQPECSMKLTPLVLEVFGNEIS
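Measured by FP: displacement of SRC2-3 coactivator peptide from VDR by library compounds, following a two-hour ambient incubation.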
Sfp inh – qHTS Assay for Inhibitors of Bacillus subtilis Sfp phosphopantetheinyl transferase (PPTase); 4'-phosphopantetheinyl transferase ffp (Bacillus subtilis), Q9F4F7; Biochemical Sfp PPTase activity, qHTS; Potency, µM, for inactives: largest response in the series, negative = inhibition, usual class: inhibitors; 3.5% of 310,000 active;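 note: the enzyme is Sfp with the accession as filed and its product quenches rhodamine fluorescence; potency is the fitted concentration of half-maximal effect; 0% = enzyme reaction without inhibitor and -100% = no enzyme wells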
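After 15 min at room temperature with compound, 15 nM Sfp received 5 uM rhodamine-CoA plus 12.5 uM BHQ-2-ybbR (50 mM Hepes pH 7.6, 10 mM MgCl2). Rate came from the fluorescence difference over 30 min, ex 525/em 598 nm.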
MmCpn inh – Inhibitors of TCP-1 ring complex (TRiC) of Methanococcus maripaludis (MmCpn): qHTS. Chaperonin Mm-Cpn (Methanococcus maripaludis). purified Mm-Cpn ATPase, ADP Transcreener TR-FRET. Potency, µM (series often up to 76.9 µM), inactives show top-dose activity, negative = inhibition, most hits filed as inhibitors. 0.031% of 330,000 active; note: potency is the fitted concentration of half-maximal effect; nearly all actives have a fitted effect of over 80% in size
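ATPase read-out: TR-FRET ADP immunoassay (anti-ADP Eu cryptate vs ADP-d2), ex 320 nm, em 590/665 nm; signal drops as ADP forms. Enzyme 25 nM, ATP 10 uM, 30 min at 37°C after 10 min compound preincubation.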
The depositor's hits bear a star; ? = inconclusive; nt = no result shown; ! = a repeat was not active; [ ] = remark or other dose. Unless noted, calls come from the whole dose curve; as a rule, active = well fitted curve in the direction sought with a large enough effect; inconclusive = small, poorly fitted or top-dose-only effect, or another doubt; inactive = no such curve, though single readings can be large; an effect the other way counts as inactive or inconclusive. Unless noted, % is set by controls: 0 for no effect and ±100 for the full control effect.

SMILES	G9a block	PLK1 PBD inh	CCT modulator	VDR inhibitor	Sfp inh	MmCpn inh
CCOc1ccc(CCNC(=O)CCCn2nc(C)c3sc4ccccc4c3c2=O)cc1OCC	-22%[59 µM]	nt	nt	5%	nt	nt
O=C(CSc1n[nH]c(-c2ccccc2)n1)Nc1ccc(F)cc1F	15%	1%	0	-2%	8%	-2%
Cc1ccccc1Cc1c(C)nc2nc(SCC(=O)N(C)c3ccccc3)nn2c1C	-26%[59 µM]	nt	nt	8%	nt	nt
Cc1ccc(NC(=S)NNc2ccc(C(=O)O)cc2[N+](=O)[O-])cc1C	nt	?	-1	-22%	nt	nt
CC(C)OCCCNC(=O)C(NS(=O)(=O)c1ccc2c(c1)c(=O)n(C)c(=O)n2C)c1ccccc1 (stereo unspecified)	14µM*	nt	nt	nt	1%	1%
COc1cc(OC)cc(-c2c(-c3cccs3)c3cc(Br)ccc3n2C)c1	8%[0.501 µM]	-3%	-1	14%	nt	-30%
CN(C)CCOCCOc1ccccc1-c1ccccc1	-34%[0.501 µM]	1%	-3	6%	79µM*	-1%
CC(=O)N1N=C2/C(=C/c3ccccc3)CCCC2C1c1ccccc1 (stereo unspecified)	nt	27µM*	-2	71µM*	-19%	2%
COc1ccc(-c2oc(NC(=O)CSc3ncn[nH]3)c(C#N)c2-c2ccc(OC)cc2)cc1	nt	-7%	2	-8%	9%	0%
Cc1cccc(-n2c(=O)c3c(c4cc(C)ccc4n3C)n(CC(=O)Nc3ccc(C)c(C)c3)c2=O)c1	5%[59 µM]	nt	nt	-3%	nt	nt
CC(Oc1ccccc1)C(=O)N1CCC2(CC1)Oc1ccc(F)cc1C(=O)C21CC(c2ccccc2)=NO1 (stereo unspecified)	nt	21µM*	-1	?	nt	nt
COc1ccc(N2CCN(CCNC(=O)Nc3ccc(Cl)cc3)CC2)cc1	8.9µM*	-5%	-3	-21%	-2%	1%
COc1ccccc1OCC(=O)NCCSCc1ccccc1Cl	-4%[59 µM]	27µM*	0	?	-11%	0%
COc1ccc(OC)c(CNC(=O)c2nn(-c3ccc(OC)c(Cl)c3)c(=O)c3c2c2ccccc2n3C)c1	20%[59 µM]	nt	nt	-3%	nt	nt
Cc1ccc(S(=O)(=O)NC(=O)c2cc(C)n(-c3cc(S(=O)(=O)N4CCOCC4)ccc3N3CCCC3)c2C)cc1	?	30µM*	-2	18%	?	-3%
O=C(NCCN1CCCCC1)c1ccco1	1%[59 µM]	2%	-3	8%	15%	0%
CC/C=C\C/C=C\C/C=C\C/C=C\C/C=C\C/C=C\CCC(=O)NCCCC(=O)O	nt	nt	nt	-14%	-14%	nt
CCOC(=O)C1=C(O)C(=O)NC(c2ccccc2)=C(OC2CCCCC2)C1	50µM*	0%	-1	4%	-2%	0%
Nc1ccc(C2(c3ccc(N)cc3)c3ccccc3C(=O)c3ccccc32)cc1	nt	-3%	0	-6%	nt	nt
O=C(Nc1cccnc1)c1cc(-c2cccc(Cl)c2)on1	10%	24µM*	-2	79µM*!	4%	4%
NC(=O)c1cccc(N)c1	13%[59 µM]	nt	nt	-6%	-7%	nt
CCSc1oc(-c2cccs2)nc1S(=O)(=O)c1ccc(Br)cc1	6%[59 µM]	nt	nt	13%	nt	nt
CC(C(=O)NC1C(=O)N2C(C(=O)O)=C(CSc3nnnn3C)CSC12)n1cc(Cl)cn1 (stereo unspecified)	?	-17%	0	-13%	40µM*	1%
CCn1c(NC(C)=O)nc2ccccc21	10µM*	-5%	-4	7%	6%	1%
CCOC(=O)c1cc(S(=O)(=O)NCc2cccc(Cl)c2)[nH]n1	3.5µM*	nt	nt	2%	nt	nt
SMILES	G9a block	PLK1 PBD inh	CCT modulator	VDR inhibitor	Sfp inh	MmCpn inh
Cc1ccc(C(=O)N2CCc3ccccc32)cc1[N+](=O)[O-]	10%	30µM*	-1	-10%	6%	4%
O=C(Cn1ncc2c3ccccc3n(Cc3ccccc3)c2c1=O)NCCCN1CCCCC1	0%[59 µM]	nt	nt	27%	nt	nt
CCCCn1c(N)c(N(CC)C(=O)c2ccc(N3CCCC3=O)cc2)c(=O)[nH]c1=O	50µM*	4%	1	-2%	nt	1%
C[C@@H]1CC2C3CCC4=CC(=O)C=C[C@]4(C)[C@@]3(F)[C@@H](O)C[C@]2(C)[C@@]1(O)C(=O)COC(=O)c1cccc(S(=O)(=O)O)c1 (stereo partly specified)	-34%[12.7 µM]	nt	nt	3%	11%	nt
Cc1ccc(C)n1C1CCS(=O)(=O)C1 (stereo unspecified)	56µM*	-4%	-4	-8%	13%	1%
O=C(Nc1nnc(C2CC2)s1)C1Cc2ccccc2CN1S(=O)(=O)c1cccs1 (stereo unspecified)	-6%[59 µM]	-18%	1	27%	-20%	-2%
Cc1cccc(-n2c(=S)[nH]c3sc4c(c3c2=O)CCc2ccccc2-4)c1	?	3µM*	-4	?	6%	-3%
COC(=O)c1ccc(CS(=O)(=O)c2ccc(F)cc2)o1	71µM*	-10%	1	-5%	1%	0%
S=c1[nH]c2ccccc2n2c(=S)[nH]nc12	1.8µM*	-19%	1	6%	-22%	?
CCOC(=O)C1=C(N)Oc2cc(O)ccc2C1c1ccc(C)cc1 (stereo unspecified)	nt	-2%	2	-2%	7%	3%
COc1ccc(/C=N/N=C/c2ccc(OC)cc2)cc1	25%	-5%	1	-11%	7%	1%
O=C(NCCCc1ccccc1)c1cc(COc2ccc(F)cc2Cl)on1	81%	30µM*	-3	?	12%	1%
COc1ccc(S(=O)(=O)n2nc(OC(=O)c3ccccc3)cc2N)cc1	-50%	-20%	-1	-14%	-22%	-2%
CCC(C)NC(=O)c1ccc(CS(=O)(=O)c2ccc(OC)cc2)o1 (stereo unspecified)	5%	-8%	2	13%	12%	1%
CC(=O)c1cc(-c2ccccc2)n(CCC(=O)Nc2ccc(C(C)C)cc2)c1C	?	nt	nt	7%	nt	nt
COC(=O)c1ccc(C(NC(=O)OCc2ccccc2)/C(=C/[C@@H](C)C(=O)NCc2nc3ccccc3n2C)c2cccnc2)cc1 (stereo partly specified)	nt	nt	nt	nt	0%	nt
FC(F)(F)c1ccccc1/C=N/n1c(COc2ccccc2)n[nH]c1=S	20µM*	30µM*	3	-14%	50µM*	1%
Cc1ccc(NC(=O)C(=O)NCC(c2cccnc2)N2CCN(Cc3ccccc3)CC2)cc1 (stereo unspecified)	-23%[59 µM]	nt	nt	4%	nt	nt
CCOc1ccc(CNC(=O)CSc2nnc(C)c3c(C)n(-c4ccccc4)nc23)cc1	?	nt	nt	25%	nt	nt
CCC(C(=O)OC)n1cnc2c(cnn2-c2ccc(F)cc2)c1=O (stereo unspecified)	1%[59 µM]	nt	nt	10%	nt	nt
CCN1CCc2nc3sc(C(=O)Nc4cccc(Cl)c4C)c(N)c3cc2C1	?	nt	nt	-5%	nt	nt
